An excerpt weighted towards active compounds, which were near 16% of everything screened.
uPA surface inh: qHTS for Inhibitors of Cell Surface uPA Generation; hit rate 0.31% among 330,000; Potency, µM (highest dose often 38.3 µM), without a hit: at the top dose activity change, negative = inhibition, most hits filed as inhibitors; cell surface uPA generation assay, qHTS; AID 540303, 2011; active means well fitted inhibition curve with a large enough effect; inconclusive means small, poorly fitted or top-dose-only effect; inactive means no such curve, though single readings can be large or run the other way; tested in mouse RAW 264.7 cells; further: potency means the concentration at half of the fitted maximal effect; on the % scale 0 is the no-effect control and ±100 the full control effect; nearly all actives have a fitted effect of over 55% in size
TDP1 cell noCPT: qHTS for Inhibitors of human tyrosyl-DNA phosphodiesterase 1 (TDP1): qHTS in cells in absence of CPT. DT40 Tdp1-/- hTDP1 cells, no CPT, ATP luminescence, 48 h. Potency, µM (doses to about 46.2 µM), for the others: at the top dose activity change, negative = growth inhibition, hits mostly inhibitors. hit rate 15% among 420,000; further: potency means the concentration at half of the fitted maximal effect; on the % scale 0 is the no-effect control and ±100 the full control effect; nearly all actives have a fitted effect of over 55% in size
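A cellular qHTS used chicken DT40 cells lacking endogenous Tdp1 but carrying stably transfected human TDP1. Compounds were applied without camptothecin, and cell growth kinetics were judged by ATP-dependent luminescence after ≥48 hr.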
miR-21 act: qHTS Assay for Modulators of miRNAs and/orActivators of miR-21; 340,000 tested, under 10 active; HeLa miR-21 FLuc reporter, luciferase, 48 h; Potency, µM (titrated, usually from 38.3 µM), for the others: at the highest dose activity change, positive = activation, actives largely listed as activators;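 further: % of control where 0% means no effect; miR-21 action dims this reporter so a rising signal means less miR-21 action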
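HeLa cells stably expressing CMV-driven firefly luciferase with a downstream miR-21 binding sequence, endogenously expressing miR-21, were treated with titrations (up to about 40uM final) for 48 hours at 37 degree Celsius. Luciferase luminescence was read after lysis.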
TDP1 block: qHTS Assay for Inhibitors of Tyrosyl-DNA Phosphodiesterase (TDP1). Tyrosyl-DNA phosphodiesterase 1 (Homo sapiens), Q9NUW8. recombinant TDP1, AlphaScreen DNA substrate cleavage. Potency, µM (doses to about 130 µM), without a hit: top-dose activity change, negative = inhibition, actives largely listed as inhibitors. hit rate 0.28% among 350,000; further: potency means the concentration at half of the fitted maximal effect; on the % scale 0 is the no-effect control and ±100 the full control effect; nearly all actives have a fitted effect of over 40% in size
Target sequence (Q9NUW8 whole entry, looked up): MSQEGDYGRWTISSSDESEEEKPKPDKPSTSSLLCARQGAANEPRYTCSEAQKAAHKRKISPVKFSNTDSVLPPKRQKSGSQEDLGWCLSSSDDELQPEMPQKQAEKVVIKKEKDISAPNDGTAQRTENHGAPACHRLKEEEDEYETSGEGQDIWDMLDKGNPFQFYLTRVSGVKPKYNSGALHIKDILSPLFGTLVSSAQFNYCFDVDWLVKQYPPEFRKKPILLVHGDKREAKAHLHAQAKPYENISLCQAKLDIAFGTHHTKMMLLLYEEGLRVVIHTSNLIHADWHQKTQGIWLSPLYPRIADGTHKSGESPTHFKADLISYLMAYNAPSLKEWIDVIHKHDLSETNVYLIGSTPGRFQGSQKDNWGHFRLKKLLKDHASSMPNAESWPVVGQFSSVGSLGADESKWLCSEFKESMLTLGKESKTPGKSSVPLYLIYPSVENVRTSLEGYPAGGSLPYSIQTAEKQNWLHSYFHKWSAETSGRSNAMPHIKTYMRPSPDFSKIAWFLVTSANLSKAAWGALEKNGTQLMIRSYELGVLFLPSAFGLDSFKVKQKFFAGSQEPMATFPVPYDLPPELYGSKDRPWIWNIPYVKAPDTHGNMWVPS
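E. coli-derived human Tdp1, 1 nM final. Cpd preinc 15 min RT; substrate 15 nM final, 5 min RT; AS bead mix 10 ug/ml final, 10 min RT. Signal loss = tyrosine-FITC cleavage. No-enzyme wells = max signal.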
DT40 TDP1 CPT: qHTS for Inhibitors of human tyrosyl-DNA phosphodiesterase 1 (TDP1): qHTS in cells in presence of CPT; chicken DT40 Tdp1-/-;hTDP1 cells + 20 nM CPT, ATP luminescence, 48 h; Potency, µM (doses to about 46.2 µM), without a hit: at the top dose activity change, negative = growth inhibition, hits mostly inhibitors; hit rate 12% among 420,000; further: potency means the concentration at half of the fitted maximal effect; on the % scale 0 is the no-effect control and ±100 the full control effect; nearly all actives have a fitted effect of over 55% in size
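Cell growth measured by CellTiter-Glo luminescence after a minimum 48 h, 37 C compound exposure with 20 nM CPT in Tdp1-knockout DT40 cells stably expressing hTDP1, seeded 400/well; qHTS titration format.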
* = called active by the depositor; ? = inconclusive; . = no result given; ! = repeats disagree; [ ] = remark or other dose. Unless noted, the call rests on the fitted dose curve; in most records, active means well fitted curve in the direction sought with a large enough effect; inconclusive means small, poorly fitted or top-dose-only effect, or another doubt; inactive means no such curve, though single readings can be large; an effect the other way counts as inactive or inconclusive.

SMILES	uPA surface inh	TDP1 cell noCPT	miR-21 act	TDP1 block	DT40 TDP1 CPT
COc1ccc(CC(=O)NNC(=O)c2ccc(Br)s2)cc1OC	1%	-18%	.	2%	-7%
COc1ccc(CN2CCN(Cc3ccc(C)cc3)CC2)c(OC)c1	-4%	?	-6%	.	-21%
CN(C)S(=O)(=O)n1cc(/C=C(\NC(=O)c2ccccc2)C(=O)NCCCn2ccnc2)c2ccccc21	-21%	-27%	-1%	8%	-21%
Cc1ccc(NC(=O)CSc2nc(=O)n(CCN3CCOCC3)c3c2CCC3)cc1Cl	.	?	4%	3%	?
CCOC(=O)N1CCN(Cc2nc3cc([N+](=O)[O-])ccc3n2C(C)C)CC1	.	?	6%	-2%	21µM*
O=C(CSc1nnc(-c2ccccn2)o1)Nc1ccccc1C(F)(F)F	-3%	-2%	-56%	1%[0.0935 µM]	5%
O=C(CCCc1nc(-c2ccccc2)no1)Nc1cccnc1	2%	?	0%	3%	?
O=c1c(N2CCN(c3cccc(C(F)(F)F)c3)CC2)csc2ccccc12	.	26µM*	-15%	-1%	21µM*
COC(=O)c1ccc2c(=O)n(CCCCCC(=O)NCc3ccc(OC)cc3)c(=O)[nH]c2c1	.	?	3%	-2%	23µM*
O=C(C1CCCN(Cc2ccccc2F)C1)N1CCCCC1 (stereo not drawn)	2%	-8%	-3%	.	1%
COc1cc(/C=N/N2CCN(C3c4ccccc4-c4ccccc43)CC2)cc(OC)c1O	-3%	?	-11%	7%	?
CC1Cc2ccccc2N1S(=O)(=O)c1cccc2nsnc12 (stereo not drawn)	5%	?	-4%	8%	?
NC1=NC[C@@H](CC2CCCCC2)N1CCc1cc(C(F)(F)F)cc(C(F)(F)F)c1	-16%	3.7µM*	.	2%	3.3µM*
COc1ccc(/C=C/C(=O)NC(=S)NNC(=O)c2c(-c3ccccc3)noc2C)cc1	-3%	26µM*	-18%	-5%	?
CSc1ccccc1NC(=O)CN(C)CC(=O)Nc1ccccc1N1CCOCC1	-3%	?	1%	-5%	-9%
CCCNC(=O)c1nc(C)c(C)nc1C(=O)Nc1cccc(Cl)c1	-1%	8%	-5%	5%	13%
O=C(Nc1ncc([N+](=O)[O-])s1)c1ccc2c(c1)OCO2	-17%	18µM*	?	10%	?
COc1ccc(-c2nc3cc(C)ccn3c2NCC2CCCO2)cc1OC (stereo not drawn)	0%	0%	.	.	-4%
Cc1ccc(CNC(=O)Cn2c3ncccc3c(=O)n2-c2ccc(C)cc2)cc1	.	?	-6%	3%	21µM*
CC(=O)c1cc(O)c2ccccc2c1O	14%	4.6µM*	-48%	10%	15µM*
COc1cc(OC)c(OC)cc1/C=C/c1ccc2ccccc2n1	.	14µM*	.	.	11µM*
Cc1ccc(S(=O)(=O)N2CCN(C(=O)c3cc(S(=O)(=O)N(C)C)ccc3N3CCCC3)CC2)c(C)c1	6%	16µM*	.	0%	?
COc1cccc(NC(=O)c2ccc3c(O)c(S(=O)(=O)c4ccccc4)c(=O)[nH]c3c2)c1	1%	?	-1%	2%	23µM*
CCn1c(=O)cc(OCC(=O)N2CCN(c3cccc(C)c3C)CC2)c2ccccc21	.	7.3µM*	?	6%	9.2µM*
CC1(OC(=O)CCc2ccccc2)C(=O)C=C2C=C3CCCN3C=C2C1=O (stereo not drawn)	-4%	-2%	8%	4.5µM*!	9%
SMILES	uPA surface inh	TDP1 cell noCPT	miR-21 act	TDP1 block	DT40 TDP1 CPT
CC(C)CC1C(=O)N(Cc2cn(CCC3OCCCO3)nn2)CCS(=O)(=O)N1Cc1ccc(-c2ccc(Cl)nc2)cc1 (stereo not drawn)	.	21µM*	.	.	?
CSCCC(NS(=O)(=O)c1ccc(Br)cc1)C(=O)OCC(=O)NC1CC1 (stereo not drawn)	-1%	0%	0%	2%	6%
NS(=O)(=O)c1ccc(N2CCOCC2)c(C(=O)NCCCSc2ccccc2)c1	5%	?	.	1%	?
O=C(c1ccc(COc2ccccc2Br)o1)N1N=C(C(F)F)CC1(O)C(F)F (stereo not drawn)	7%	26µM*	0%	0%	18µM*
CCc1ccccc1NC(=O)c1ccc2nc(N3CCOCC3)sc2c1	-10%	-23%	-12%	.	-24%
O=C(CN1CCN(c2ccccc2O)CC1)Nc1cc([N+](=O)[O-])ccc1Cl	-4%	?	4%	0%	?
CCOc1ccc(S(=O)(=O)NCCC(=O)NC2CCCCC2)cc1	3%	-4%	.	.	-3%
O=[N+]([O-])c1ccc(O)c(/C=N/NC(=S)Nc2ccc(Cl)cc2Cl)c1	3%	21µM*	0%	12%	16µM*
Cc1ccc(NC(=O)C2CCCN(S(=O)(=O)c3c(C)n[nH]c3C)C2)cc1Cl (stereo not drawn)	.	?	-7%	-2%	?
CC1COC(Cn2c3ccccc3c3ccccc32)O1 (stereo not drawn)	-1%	18µM*	23%	.	?
O=c1[nH]c2ccc(Cl)cc2c(-c2ccccc2)c1CN1CCOCC1	-17%	21µM*	1%	9%	?
CCOc1ccc(-c2nn3c(-c4cc(-c5ccccc5)n[nH]4)nnc3s2)cc1	.	14µM*	.	0%	16µM*
CC(C)CCNC(=O)c1c2c(nc3ccccc13)C(=O)N(C1CCCCC1)C2	.	?	0%	7%	?
Cc1ccc(S(=O)(=O)NCCc2ccncc2)cc1[N+](=O)[O-]	-1%	-17%	-5%	.	-4%
CCOc1ccc(C(=O)CC(NCc2cccs2)C(=O)O)cc1 (stereo not drawn)	-13%	16µM*	-1%	-3%	8.2µM*
CCN1/C(=C/C=C/C=C/C=C/c2sc3ccccc3[n+]2CC)Sc2ccccc21	?	0.23µM*	-1%	.	0.52µM*
COc1cccc(Nc2cc(-c3ccccc3)nc(C)n2)c1	.	?	-46%	-1%	?
CCN(C(=O)COC(=O)c1ccccc1NCCO)c1cccc2ccccc12	4%	18µM*	.	.	-29%
Oc1c(Br)cc(Br)cc1/C=N/Nc1ccc(Cl)nn1	-8%	2.9µM*	-2%	.	?
CC(C1CC1)N(Cc1ccccc1)C(=S)Nc1ccccc1 (stereo not drawn)	-4%	23µM*	-5%	0%	15µM*
CCc1ccc2oc(-c3cccc(NC(=O)c4cccnc4)c3)nc2c1	5%	?	-20%	1%	?
COc1ccccc1Cc1c(-c2ccccc2)nc2c(C)cc(Br)cn12	.	16µM*	.	.	16µM*

Screening data (PubChem)
